Laboratory results as given in PubChem BioAssay (NCI).
This is part of a sample that, as a whole, favours compounds with a hit. Of some 79,000 tested, about 15% had one in any assay. Unmarked numbers belong to inactive results. Rule as the data show it: active = growth inhibition above about 70%; inactive = the rest. Residues, ends and D or L forms follow the SMILES beside them. *: point of attachment. Fmoc = O=C(OCC1c2ccccc2-c2ccccc21)*; Boc = CC(C)(C)OC(=O)*

experiment: NCI Yeast Anticancer Drug Screen. Data for the mec2-1 strain (AID 157); details: S. cerevisiae mec2-1 strain, at 1.2 µM, stronger effect = higher value
Procedure, shortened: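 Yeast mec2-1 mutant treated with compound. Readout: growth inhibition vs vehicle controls.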

Going from CC(C)C(=O)CC(Sc1ccc(N)cc1)c1ccccc1 (configuration not stated) to N#CCC(=O)N/N=C(\c1ccccc1)C(c1ccccc1)C1(O)C(=O)Nc2c(Cl)ccc(Cl)c21 (configuration not stated), the growth inhibition rises from 1% to 3%.

First: CC(C)OP(=O)(OC(C)C)/C(Cl)=N/Nc1ccc([N+](=O)[O-])cc1
Second: COc1cccc(/C=C2\S/C(=N/Nc3nc(-c4ccc([N+](=O)[O-])cc4)cs3)NC2=O)c1O
The growth inhibition of the first is lower: -5% for the first, 1% for the second.

First: O=[N+]([O-])c1cc(Cl)ccc1S(=O)(=O)c1ccc(Cl)cc1[N+](=O)[O-]
Second: O=[N+]([O-])c1ccc(/C=C\c2ccc3c(c2)OCO3)c([N+](=O)[O-])c1
The growth inhibition of the first is lower: -12% for the first, -3% for the second.

Compared with CCCCCCNCCCNc1c2cc(OC)ccc2nc2cccc([N+](=O)[O-])c12, CN(C)CCNCCCNc1c2ccccc2nc2cccc([N+](=O)[O-])c12 is higher in growth inhibition: -1% for the first, 22% for the second.

CCC[CH2][Ge]([CH2]CCC)([CH2]CCC)[O]C(=O)C(O)c1ccccc1 (configuration not stated) and CCN(CC)CCCNc1ccc([N+](=O)[O-])c2nc3ccc(OC)cc3c(NCCCN(CC)CC)c12 are the same in growth inhibition: -1% for the first, -1% for the second.

Going from COc1ccc(-c2cc(-c3cc(C)cc(Cl)c3O)nc3[nH]c(=S)[nH]c(=S)c23)cc1 to COc1ccc(C(C)c2cc3c(cc2OCC(C)=O)OCO3)cc1 (configuration not stated), the growth inhibition falls from 0% to -3%.

Compared with O=C1c2ccccc2N2OC3(N4CCCC4)CCCCC3C12c1ccccc1 (configuration not stated), OC(Cc1cccc2ccccc12)CN1CCC(c2ccccc2)CC1 (configuration not stated) is higher in growth inhibition: -19% for the first, 17% for the second.

Compared with CC(C)OC(=O)NNc1cc(Cl)ccc1Cl, CCCNC(=O)OCc1c(COC(=O)NCCC)c(-c2ccc(Cl)c(Cl)c2)n2c1CCC2 is lower in growth inhibition: -4% for the first, -47% for the second.

Going from Cc1oc2ccccc2c(=O)c1Cn1nnc2ccccc21 to CCS(=O)(=O)Nc1ccc(Nc2c3ccccc3nc3ccccc23)c(OC)c1, the growth inhibition falls from -2% to -42%.

Going from CC1(C)OC(=O)C(=Cc2ccc([N+](=O)[O-])s2)C(=O)O1 to CC1=NN(C(=O)c2ccccc2O)C(=O)/C1=C/c1ccco1, the growth inhibition rises from -28% to -4%.

First: C1=CCN([B-](c2ccccc2)[C+]2CCCCC2)C=C1
Second: O=S(=O)(c1ccccc1)N1CN2CN(C1)CN(S(=O)(=O)c1ccccc1)C2
The growth inhibition of the first is higher: -1% for the first, -2% for the second.

First: O=[N+]([O-])c1cc[n+]([O-])c(Cl)c1
Second: O=[N+]([O-])c1ccc2nc(=S)[nH]n2c1
The growth inhibition of the first is higher: 5% for the first, 1% for the second.

Compared with CC1(C)CC(=O)C(C(=O)Nc2cccs2)=C(O)C1, O=C(NO)c1coc2ccccc2c1=O is lower in growth inhibition: 3% for the first, -3% for the second.

Going from O=C1C=C(Br)C(=O)c2ccccc21 to COc1cc([N+](=O)[O-])c2ncccc2c1Br, the growth inhibition falls from 17% to 2%.

Compared with C[N+](C)([O-])CCCNc1c2ccccc2nc2cccc([N+](=O)[O-])c12, Cc1cccc2c(NCCCN(C)C)c3c([N+](=O)[O-])ccc(C)c3nc12 is higher in growth inhibition: 3% for the first, 22% for the second.

Going from OC1(c2ccccc2)C2CC=CC2C1(c1ccccc1)c1ccccc1 (configuration not stated) to O=S(=O)(c1cccc(C(F)(F)F)c1)N1c2ccccc2-n2cccc2C1c1cccnc1 (configuration not stated), the growth inhibition falls from -3% to -59%.

Going from C[n+]1c(-c2ccc(/C=N/NC(=O)c3ccc(C(=O)N/N=C/c4ccc(-c5cn6ccccc6[n+]5C)cc4)cc3)cc2)cn2ccccc21 to CC(C)(C)OC(=O)NCCCCC(NC(=O)C(Cc1c[nH]c2ccccc12)NC(=O)OCC1c2ccccc2-c2ccccc21)C(=O)O (configuration not stated) (Fmoc-Trp-Lys(Boc)-OH; configuration not given here), the growth inhibition falls from 7% to -1%.

Going from CCN(CC)CCC(=O)Nc1ccc2sc3ccccc3c(=O)c2n1 to O=C(c1ccccc1)[C@H]1Nc2ccc(Cl)cc2[C@H]2OCCC[C@@H]12, the growth inhibition falls from 1% to -23%.

same assay, conditions: S. cerevisiae mec2-1 strain, at 3.7 µM, stronger effect = higher value

First: CC(C)C(=O)CC(Sc1ccc(N)cc1)c1ccccc1 (configuration not stated)
Second: N#CCC(=O)N/N=C(\c1ccccc1)C(c1ccccc1)C1(O)C(=O)Nc2c(Cl)ccc(Cl)c21 (configuration not stated)
The growth inhibition of the first is lower: -2% for the first, 4% for the second.

Compared with CC(C)OP(=O)(OC(C)C)/C(Cl)=N/Nc1ccc([N+](=O)[O-])cc1, COc1cccc(/C=C2\S/C(=N/Nc3nc(-c4ccc([N+](=O)[O-])cc4)cs3)NC2=O)c1O is higher in growth inhibition: -3% for the first, 12% for the second.

First: O=[N+]([O-])c1cc(Cl)ccc1S(=O)(=O)c1ccc(Cl)cc1[N+](=O)[O-]
Second: O=[N+]([O-])c1ccc(/C=C\c2ccc3c(c2)OCO3)c([N+](=O)[O-])c1
The growth inhibition of the first is higher: 10% for the first, -3% for the second.

Going from CCCCCCNCCCNc1c2cc(OC)ccc2nc2cccc([N+](=O)[O-])c12 to CN(C)CCNCCCNc1c2ccccc2nc2cccc([N+](=O)[O-])c12, the growth inhibition rises from 4% to 18%.

CCC[CH2][Ge]([CH2]CCC)([CH2]CCC)[O]C(=O)C(O)c1ccccc1 (configuration not stated) and CCN(CC)CCCNc1ccc([N+](=O)[O-])c2nc3ccc(OC)cc3c(NCCCN(CC)CC)c12 are the same in growth inhibition: 2% for the first, 2% for the second.

First: COc1ccc(-c2cc(-c3cc(C)cc(Cl)c3O)nc3[nH]c(=S)[nH]c(=S)c23)cc1
Second: COc1ccc(C(C)c2cc3c(cc2OCC(C)=O)OCO3)cc1 (configuration not stated)
The growth inhibition of the first is higher: 0% for the first, -1% for the second.

Compared with O=C1c2ccccc2N2OC3(N4CCCC4)CCCCC3C12c1ccccc1 (configuration not stated), OC(Cc1cccc2ccccc12)CN1CCC(c2ccccc2)CC1 (configuration not stated) is higher in growth inhibition: -7% for the first, 26% for the second.

First: CC(C)OC(=O)NNc1cc(Cl)ccc1Cl
Second: CCCNC(=O)OCc1c(COC(=O)NCCC)c(-c2ccc(Cl)c(Cl)c2)n2c1CCC2
The growth inhibition of the first is higher: 8% for the first, -40% for the second.

First: Cc1oc2ccccc2c(=O)c1Cn1nnc2ccccc21
Second: CCS(=O)(=O)Nc1ccc(Nc2c3ccccc3nc3ccccc23)c(OC)c1
The growth inhibition of the first is higher: -3% for the first, -32% for the second.

Compared with CC1(C)OC(=O)C(=Cc2ccc([N+](=O)[O-])s2)C(=O)O1, CC1=NN(C(=O)c2ccccc2O)C(=O)/C1=C/c1ccco1 is higher in growth inhibition: -5% for the first, 2% for the second.

First: C1=CCN([B-](c2ccccc2)[C+]2CCCCC2)C=C1
Second: O=S(=O)(c1ccccc1)N1CN2CN(C1)CN(S(=O)(=O)c1ccccc1)C2
The growth inhibition of the first is higher: -2% for the first, -6% for the second.

Going from O=[N+]([O-])c1cc[n+]([O-])c(Cl)c1 to O=[N+]([O-])c1ccc2nc(=S)[nH]n2c1, the growth inhibition falls from 15% to -1%.

First: CC1(C)CC(=O)C(C(=O)Nc2cccs2)=C(O)C1
Second: O=C(NO)c1coc2ccccc2c1=O
The growth inhibition of the first is lower: -18% for the first, -5% for the second.

Compared with O=C1C=C(Br)C(=O)c2ccccc21, COc1cc([N+](=O)[O-])c2ncccc2c1Br is lower in growth inhibition: 37% for the first, 2% for the second.

First: C[N+](C)([O-])CCCNc1c2ccccc2nc2cccc([N+](=O)[O-])c12
Second: Cc1cccc2c(NCCCN(C)C)c3c([N+](=O)[O-])ccc(C)c3nc12
The growth inhibition of the first is lower: 54% for the first, 61% for the second.

Compared with OC1(c2ccccc2)C2CC=CC2C1(c1ccccc1)c1ccccc1 (configuration not stated), O=S(=O)(c1cccc(C(F)(F)F)c1)N1c2ccccc2-n2cccc2C1c1cccnc1 (configuration not stated) is lower in growth inhibition: -2% for the first, -32% for the second.

Compared with C[n+]1c(-c2ccc(/C=N/NC(=O)c3ccc(C(=O)N/N=C/c4ccc(-c5cn6ccccc6[n+]5C)cc4)cc3)cc2)cn2ccccc21, CC(C)(C)OC(=O)NCCCCC(NC(=O)C(Cc1c[nH]c2ccccc12)NC(=O)OCC1c2ccccc2-c2ccccc21)C(=O)O (configuration not stated) (Fmoc-Trp-Lys(Boc)-OH; configuration not given here) is lower in growth inhibition: 13% for the first, -4% for the second.

Going from CCN(CC)CCC(=O)Nc1ccc2sc3ccccc3c(=O)c2n1 to O=C(c1ccccc1)[C@H]1Nc2ccc(Cl)cc2[C@H]2OCCC[C@@H]12, the growth inhibition falls from 3% to -25%.
